Eleven compounds from PubChem BioAssay (Tox21) can be followed below.

A number with no mark means an inactive call. Records with an inconclusive call do not appear. Active and inactive are the calls of the source. Unless noted, the call rests on the fitted dose curve; in most records, active means well fitted curve in the direction sought with a large enough effect in the repeat runs; inconclusive means weak or mixed curves; inactive means no such curve, though single readings can be large; an effect the other way counts as inactive or inconclusive.

Assay [1] in a line: qHTS assay to identify small molecule antagonists of the androgen receptor (AR) signaling pathway using the MDA cell line in the presence of 0.5 nM R1881 - cell viability counter screen (AID 1259242). Further: nearly all actives have a fitted effect of over 45% in size. In a few lines: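 Counter screen for cytotoxicity run in the same wells as the AR antagonist reporter screen: MDA-kb2 cells were treated 16 hr with test compounds and 0.5 nM R1881, then live-cell protease activity was measured by fluorescence.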

Assay [2] is described as follows: qHTS assay to identify small molecule HDAC inhibitors (AID 1259364). Further: nearly all actives have a fitted effect of over 45% in size. Further: potency means the concentration at half of the fitted maximal effect. Put shortly:
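Luminescence from a cell-permeant luminogenic class I/II HDAC substrate reports endogenous deacetylase activity in intact HCT-116 cells treated with compounds for 2 h.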

Assay [3] in a line: qHTS assay to identify small molecule HDAC inhibitors - cell viability counter screen (AID 1259365). Further: series mostly up to about 92 µM; nearly all actives have a fitted effect of over 50% in size. In a few lines: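 To flag cytotoxic hits, 1,500 wild-type HCT-116 cells per well, plated the day before, receive test compounds for 2hr at 37 C before CellTiter-Glo reagent and a luminescence read.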
The nature of assay [4]: qHTS assay to identify small molecule agonists of the sonic hedgehog signaling (Shh) pathway - cell viability counter screen (AID 1259366). Further: nearly all actives have a fitted effect of over 50% in size. Put shortly: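 Fluorescence from CellTiter-Fluor reports live cells in this counter screen. NIH/3T3-derived Gli1-Luc reporter cells receive test compounds for 24hr at 37C; reagent goes in at 23hr.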
The nature of assay [5]: qHTS assay to identify small molecule antagonists of the sonic hedgehog signaling (Shh) pathway - cell viability counter screen (AID 1259367). Further: nearly all actives have a fitted effect of over 55% in size. Put shortly: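 Using CellTiter-Fluor, viability of Gli1-Luc reporter 3T3 cells is read by fluorescence in the wells used for the Shh luciferase assay. Treatment lasts 23 hr with conditioned medium, then reagent 1 hr at 37C.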
A short description of assay [6]: qHTS assay to identify small molecule agonists of the sonic hedgehog signaling (Shh) pathway (AID 1259368; calls by dose curve;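 further: NIH/3T3-derived 3T3Gli1-Luc cells carrying a stable Gli1-driven firefly luciferase reporter; series mostly up to about 92 µM; nearly all actives have a fitted effect of over 15% in size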). In a few lines: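 3T3Gli1-Luc (NIH/3T3 clone, stable Gli1-Luc); 4 hr pre-incubation, then cpd in DMSO 24 hr, 37 C/5% CO2; luciferase reagent 30 min RT; luminescence.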
Assay [7] in a line: qHTS assay to identify small molecule antagonists of the sonic hedgehog signaling (Shh) pathway (AID 1259369; calls by dose curve; further: nearly all actives have a fitted effect of over 45% in size). Put shortly: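 3T3Gli1-Luc, conditioned-medium-stimulated, 24hr cpd, 37C/5% CO2; Gli1-driven firefly Luc luminescence after 30min RT with luciferase reagent. Cells plated 4hr before cpd.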
For assay [8], the target named is Estrogen receptor beta (Homo sapiens) (UniProt Q92731). The experiment in a line: qHTS assay to identify small molecule agonists of the estrogen receptor beta (ER-beta) signaling pathway (AID 1259377; active means well fitted activation curve with a large enough effect in the signal ratio in the repeat runs, not every such curve was filed as active; the % refers to the signal ratio). In a few lines:
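Screening used GripTite ER-beta-UAS-bla cells held in 2% charcoal-stripped FBS medium. After overnight (16 hr) compound incubation at 37C, beta-lactamase activity was detected with a FRET substrate by fluorescence.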

For assay [9] the target is unchanged. The experiment in a line: qHTS assay to identify small molecule antagonists of the estrogen receptor beta (ER-beta) signaling pathway (AID 1259378; active means well fitted inhibition curve with a large enough effect in the signal ratio in the repeat runs, not every such curve was filed as active; the % refers to the signal ratio). Put shortly:
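Antagonist mode: compounds added to beta-lactamase reporter HEK293T ER-beta-UAS cells stimulated with E2 (1nM final), 16 hr at 37C. LiveBLAzer B/G FRET substrate, 2 hours room temperature, fluorescence read-out.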

A short description of assay [10]: qHTS assay to identify small molecule agonists of the androgen receptor (AR) signaling pathway in the presence of an antagonist - cell viability counter screen (AID 1259379).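 Further: MDA-kb2 human breast cancer cells carrying an MMTV luciferase reporter; series mostly up to about 92 µM; nearly all actives have a fitted effect of over 25% in size.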 In a few lines: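 Cells: MDA-kb2 (MMTV-luc, AR and GR elements), 3,000/well, 5 hr settle. Added: nilutamide 3.0uM final, then compounds (15 conc.). Incubation: 16 hr, 37C, no CO2. Read-out: CellTiter-Fluor, 1 hr, fluorescence.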

The nature of assay [11]: qHTS assay to identify small molecule agonists of the estrogen receptor beta (ER-beta) signaling pathway - cell viability counter screen (AID 1259380). Further: nearly all actives have a fitted effect of over 30% in size. Further: potency means the concentration at half of the fitted maximal effect. Put shortly: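 HEK293T ER-beta-UAS-bla; 2% CS-FBS; 6 hr pre-plate, 16 hr cpd at 37C/5% CO2; LiveBLAzer read first, then CellTiter-Glo 30 min RT, luminescence.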
Assay [12] is described as follows: qHTS assay to identify small molecule antagonists of the estrogen receptor beta (ER-beta) signaling pathway - cell viability counter screen (AID 1259382).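 Further: HEK293T cells carrying ER-beta-UAS-bla reporter stimulated with estradiol; series mostly up to about 92 µM; nearly all actives have a fitted effect of over 55% in size.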 Put shortly: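 Cells: ER-beta-UAS-bla HEK293T, 2,000/well, 2% CS-FBS, 6 hr settle. Cpd + E2 (1nM final), 16 hr, 37C/5% CO2. Bla FRET substrate 2 hr RT, then CellTiter-Glo 30 min RT, luminescence.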
A short description of assay [13]: qHTS assay to identify small molecule agonists or antagonists of the thyroid stimulating hormone receptor (TSHR) signaling pathway - wild type cell line counter screen (AID 1259384; calls by dose curve). In a few lines:
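Counter screen in untransfected Hek293: compounds (15-point titration, triplicate) plus phosphodiesterase inhibitor Ro20-1724 added after 18 h plating; 30 min RT. Intracellular cAMP via competitive d2/cryptate immunoassay, 1 h incubation.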

The nature of assay [14]: qHTS assay to identify small molecule agonists of the estrogen receptor alpha (ER-alpha) signaling pathway in the presence of an antagonist - cell viability counter screen (AID 1259386).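 Further: series mostly up to about 92 µM; cells exposed to compounds for 22 h at 37 °C before the viability read; nearly all actives have a fitted effect of over 30% in size.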 In a few lines:
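VM7Luc4E2, stripped-serum pre-culture 5 d; 24hr plating; +ICI-182,780 10.0nM final; cpds 15 conc, 22hr, 37C/5% CO2; CellTiter-Fluor added at 21hr, fluorescence 1hr later.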

In assay [15] the target is Thyrotropin receptor (Homo sapiens) (UniProt P16473). The experiment in a line: qHTS assay to identify small molecule antagonists of the thyroid stimulating hormone receptor (TSHR) signaling pathway (AID 1259385; calls by dose curve; further: nearly all actives have a fitted effect of over 20% in size). Put shortly:
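Antagonist mode: compound-treated TSHR-expressing HEK293 cells were stimulated with 1.5 ng/mL TSH (final) in presence of Ro20-1724 for 30 min at RT. HTRF cAMP detection after 1 h; each compound tested at 15 concentrations, triplicate.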

Assay [16] concerns the target Estrogen receptor (Homo sapiens) (UniProt P03372). Kind of assay: qHTS assay to identify small molecule agonists of the estrogen receptor alpha (ER-alpha) signaling pathway in the presence of an antagonist (AID 1259383; calls by dose curve; further: top concentration of the series differs between compounds; nearly all actives have a fitted effect of over 15% in size). In a few lines:
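VM7Luc4E2, endog. ER-alpha + 4×ERE-luc; charcoal-stripped FBS, phenol red-free, 5 d; 24hr plating; +10.0nM ICI-182,780 (final); cpds 15 conc, 22hr, 37C/5% CO2; ONE-Glo luminescence.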

Assay [17] has as its target Androgen receptor (Homo sapiens) (UniProt P10275). Kind of assay: qHTS assay to identify small molecule agonists of the androgen receptor (AR) signaling pathway in the presence of an antagonist (AID 1259381; calls by dose curve; further: nearly all actives have a fitted effect of over 15% in size). In a few lines:
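MDA-kb2 cells, 3,000/well, rested 5hr at 37C/0% CO2 → nilutamide 3.0uM final or buffer → compounds, 15 conc. → 16hr at 37C → ONE-Glo, 30min RT → luminescence.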

Thyrotropin receptor (Homo sapiens), sequence (P16473 whole entry, looked up): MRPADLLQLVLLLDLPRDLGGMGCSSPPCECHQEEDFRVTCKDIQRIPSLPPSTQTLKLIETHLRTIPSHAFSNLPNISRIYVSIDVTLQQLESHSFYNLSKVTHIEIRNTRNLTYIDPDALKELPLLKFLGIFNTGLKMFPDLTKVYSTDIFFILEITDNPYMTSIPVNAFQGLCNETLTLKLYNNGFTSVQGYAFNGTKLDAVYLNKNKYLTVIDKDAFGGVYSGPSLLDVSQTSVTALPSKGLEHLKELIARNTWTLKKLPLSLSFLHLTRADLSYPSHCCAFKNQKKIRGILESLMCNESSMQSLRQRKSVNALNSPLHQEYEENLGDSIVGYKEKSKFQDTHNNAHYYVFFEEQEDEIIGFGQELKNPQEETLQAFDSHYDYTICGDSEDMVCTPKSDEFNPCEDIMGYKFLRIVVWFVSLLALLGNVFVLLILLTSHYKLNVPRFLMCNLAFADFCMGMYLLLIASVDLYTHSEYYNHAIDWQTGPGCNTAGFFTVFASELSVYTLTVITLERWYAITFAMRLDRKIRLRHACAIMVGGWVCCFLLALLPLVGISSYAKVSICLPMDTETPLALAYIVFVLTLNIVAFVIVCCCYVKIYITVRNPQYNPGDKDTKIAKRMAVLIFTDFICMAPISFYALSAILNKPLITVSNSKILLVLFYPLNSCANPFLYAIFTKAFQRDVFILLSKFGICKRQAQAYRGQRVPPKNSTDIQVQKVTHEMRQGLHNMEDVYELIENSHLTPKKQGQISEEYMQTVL
Estrogen receptor (Homo sapiens), sequence (P03372 whole entry, looked up): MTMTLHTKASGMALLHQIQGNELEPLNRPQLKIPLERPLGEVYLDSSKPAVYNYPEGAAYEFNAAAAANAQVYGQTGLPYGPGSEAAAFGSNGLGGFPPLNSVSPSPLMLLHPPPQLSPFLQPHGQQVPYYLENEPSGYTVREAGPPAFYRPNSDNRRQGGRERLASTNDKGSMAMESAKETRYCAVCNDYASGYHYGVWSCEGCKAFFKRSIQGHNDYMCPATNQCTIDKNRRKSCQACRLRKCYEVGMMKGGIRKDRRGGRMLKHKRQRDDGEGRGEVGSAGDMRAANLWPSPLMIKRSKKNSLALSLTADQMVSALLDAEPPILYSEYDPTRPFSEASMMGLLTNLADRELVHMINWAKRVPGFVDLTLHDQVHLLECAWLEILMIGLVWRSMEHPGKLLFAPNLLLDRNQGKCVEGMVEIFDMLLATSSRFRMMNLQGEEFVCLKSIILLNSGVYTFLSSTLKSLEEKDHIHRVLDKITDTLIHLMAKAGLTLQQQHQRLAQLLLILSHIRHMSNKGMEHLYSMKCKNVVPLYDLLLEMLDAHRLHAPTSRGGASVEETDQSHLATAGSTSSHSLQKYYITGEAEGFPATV
Estrogen receptor beta (Homo sapiens), sequence (Q92731 whole entry, looked up): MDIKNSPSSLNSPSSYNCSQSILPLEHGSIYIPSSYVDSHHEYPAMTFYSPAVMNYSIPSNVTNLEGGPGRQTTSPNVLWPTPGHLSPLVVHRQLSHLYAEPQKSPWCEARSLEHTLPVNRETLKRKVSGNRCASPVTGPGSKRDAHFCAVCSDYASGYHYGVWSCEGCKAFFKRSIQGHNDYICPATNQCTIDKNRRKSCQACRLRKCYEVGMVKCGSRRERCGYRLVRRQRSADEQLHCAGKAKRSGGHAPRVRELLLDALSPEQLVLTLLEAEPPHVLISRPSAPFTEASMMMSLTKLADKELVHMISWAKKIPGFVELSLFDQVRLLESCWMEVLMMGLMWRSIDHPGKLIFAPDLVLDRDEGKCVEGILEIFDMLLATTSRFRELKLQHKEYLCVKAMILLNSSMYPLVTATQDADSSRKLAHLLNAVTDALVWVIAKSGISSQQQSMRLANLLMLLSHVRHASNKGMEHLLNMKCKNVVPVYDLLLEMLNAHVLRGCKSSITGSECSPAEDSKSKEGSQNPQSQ
Androgen receptor (Homo sapiens), sequence (P10275 whole entry, looked up): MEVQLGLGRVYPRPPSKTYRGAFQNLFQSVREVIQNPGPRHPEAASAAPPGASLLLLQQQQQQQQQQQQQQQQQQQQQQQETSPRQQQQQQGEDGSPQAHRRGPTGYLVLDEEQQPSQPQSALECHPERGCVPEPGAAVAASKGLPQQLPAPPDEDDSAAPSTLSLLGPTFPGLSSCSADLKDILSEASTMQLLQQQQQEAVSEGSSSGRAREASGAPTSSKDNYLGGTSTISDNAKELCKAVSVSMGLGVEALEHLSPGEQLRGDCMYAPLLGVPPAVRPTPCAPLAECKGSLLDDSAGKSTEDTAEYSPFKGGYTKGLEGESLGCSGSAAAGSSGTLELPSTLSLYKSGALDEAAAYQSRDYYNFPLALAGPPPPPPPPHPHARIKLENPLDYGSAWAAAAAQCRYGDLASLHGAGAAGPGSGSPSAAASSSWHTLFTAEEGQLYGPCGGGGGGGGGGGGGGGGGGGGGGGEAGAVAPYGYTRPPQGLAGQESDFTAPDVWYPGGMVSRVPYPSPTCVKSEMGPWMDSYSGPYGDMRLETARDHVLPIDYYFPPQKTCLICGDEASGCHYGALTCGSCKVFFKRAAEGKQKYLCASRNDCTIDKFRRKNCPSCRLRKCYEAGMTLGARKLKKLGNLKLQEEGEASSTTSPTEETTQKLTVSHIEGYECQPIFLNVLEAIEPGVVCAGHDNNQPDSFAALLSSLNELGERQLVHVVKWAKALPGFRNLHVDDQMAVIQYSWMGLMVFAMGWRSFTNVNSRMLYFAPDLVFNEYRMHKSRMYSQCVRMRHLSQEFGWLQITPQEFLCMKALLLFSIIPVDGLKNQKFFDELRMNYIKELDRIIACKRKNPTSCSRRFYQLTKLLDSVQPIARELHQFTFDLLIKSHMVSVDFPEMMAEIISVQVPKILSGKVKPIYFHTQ

On to `COc1cc(Cl)ccc1Cl`, for which the result in assay [1], in assay [3], in [8], in assay [12] and in [13] was inactive. For the same compound, the Potency result in assay [2], in assay [4], in [5], in assay [6], in assay [7] and in assay [9] was “inactive” throughout. Also, the Potency entry in assay [10], in assay [11] and in [14] was “inactive” in each case.

In the case of `CCNCCO`, the result in [1], in assay [3], in assay [12] and in assay [13] was inactive. The Potency result in [2], in assay [4], in assay [5], in assay [6], in [7] and in [10] was “inactive” each time. The Potency result in assay [11], in [15] and in assay [14] was “inactive” in each case.

In the case of `Cc1onc(-c2ccccc2)c1C(=O)Cl`, the outcome in [1], in [3], in assay [12] and in assay [13] was inactive. The Potency entry in assay [2], in assay [4], in assay [5], in [6], in [7] and in [9] was “inactive” in each case. Further, the Potency result in assay [10], in assay [11] and in [14] was “inactive” throughout.

In the case of `O=C(C(Cl)Cl)N1CCOC12CCCCC2`, the outcome in [1], in [3], in [8], in assay [12] and in assay [13] was inactive. The Potency result in assay [2], in assay [4], in assay [5], in [6], in assay [7] and in assay [9] was “inactive” throughout. The Potency result in [11], in assay [16], in [15] and in [14] was “inactive” each time.

As for `CC1=C(O)C(=O)OC1C` (stereo not drawn), the outcome in [1], in [3], in [8], in [12] and in assay [13] was inactive. For the same compound, the Potency entry in assay [2], in [4], in assay [5], in assay [6], in assay [7] and in [9] was “inactive” each time. In addition, the Potency entry in [10], in assay [11], in assay [15] and in [14] was “inactive” each time.

With `Cc1nc(-c2ccccn2)ncc1C(=O)Nn1cc(C)c2cc(F)ccc21`, the result in [1], in assay [3] and in [13] was inactive. The Potency result in assay [2], in [4], in [5], in assay [6], in assay [10] and in [17] was “inactive” in each case. Besides, the Potency result in assay [16], in [15] and in assay [14] was “inactive” each time.

For `CCCCCCCCc1ccc(S(=O)(=O)O)cc1`, the result in [1], in assay [3] and in assay [8] was inactive. The Potency result in assay [2], in assay [4], in assay [5], in assay [6], in [10] and in [14] was “inactive” throughout. For the same compound, the Potency in assay [11] is 19.2 µM (active).

As for `CC1CN(c2ccccc2)NC1=O` (stereo not drawn), the outcome in assay [1], in assay [3], in assay [12] and in assay [13] was inactive. Also, in assay [2], the Potency is 24.3 µM (active). The Potency result in assay [4], in assay [5], in assay [6], in assay [7], in assay [10] and in [15] was “inactive” each time. For the same compound, the Potency entry in [14] is “inactive”.

Consider `CCCCOc1cc(C(=O)NCCN(CC)CC)c2ccccc2n1`, for which the outcome in [1], in [3], in [8] and in [12] was inactive. For the same compound, the Potency result in assay [2], in [5], in assay [6] and in assay [14] was “inactive” throughout.

As for `CC(C)Nc1nc(N)nc(Cl)n1`, the result in assay [1], in [3], in [12] and in assay [13] was inactive. Besides, the Potency entry in [2], in assay [4], in assay [5], in [6], in assay [10] and in assay [11] was “inactive” each time. The Potency entry in assay [15] and in [14] was “inactive” each time.

On to `FC(F)(F)c1ccccc1`, for which the outcome in assay [1], in assay [8], in assay [12] and in assay [13] was inactive. Further, the Potency entry in assay [2], in assay [4], in [5], in assay [6], in assay [7] and in assay [9] was “inactive” throughout. The Potency result in [10], in assay [11], in [16] and in [14] was “inactive” in each case.
